Screening results from PubChem.
Sampled rows, rich in hits. Any-hit rate of the full collection: about 4.1%.
NLRP3 yeast inh – inhibitors of NALP3 inflammasome in yeast. Yeast reconstituted NLRP3/ASC/caspase-1, beta-gal luminescence, 24 h. inhibition, % at 10 µM. 330,000 tested, 0.39% active. AID 2825;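 active = inhibition of 50% or more; inactive = inhibition below 50%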;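 note: plate controls were induced DMSO wells for no effect and uninduced yeast grown without galactose for full effect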
NALP1 inh – inhibitors of NALP1 inflammasome in yeast; S. cerevisiae NALP1/ASC/caspase-1 growth, X-gal OD620, 72 h; inhibition, % at 10 µM; 280,000 tested, 0.61% active; in the data active = inhibition mostly above about 24%, no sharp cut-off; inactive = mostly below about 32%
PfHsp90 set2 – growth inhibition of yeast expressing Plasmodium Hsp90 | 310,000 tested, 0.32% active | AID 504621 | S. cerevisiae expressing PfHsp90, BacTiter-Glo ATP, 48 h; yeast lacking PDR1 and PDR3 efflux regulators | inhibition, % at 9.4 µM;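 active = every replicate shows inhibition above about 80%, whatever the replicate mean, limit read from the data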;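 note: 0% = DMSO neutral controls and 100% = 20 µM radicicol positive controls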
tim10-1 inh – inhibits growth of tim10-1 mutant yeast. S. cerevisiae tim10-1 ts strain growth, BacTiter-Glo, 24 h. inhibition, % at 20 µM. 330,000 tested, 2.2% active. AID 463190;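 active = inhibition of at least 40%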;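 note: mutant grown at 25 °C; 0% = DMSO wells with yeast and 100% = wells holding no yeast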
tim23-1 inh – inhibits growth of tim23-1 mutant yeast; S. cerevisiae tim23-1 growth, BacTiter-Glo luminescence, 24 h; inhibition, % at 20 µM; 330,000 tested, 1.3% active;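 active = growth inhibition of the mutant yeast at or above 50%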;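 note: temperature-sensitive mutant grown at 25 °C; plate controls were DMSO-treated mutant yeast for no effect and medium wells lacking yeast for full effect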
TIM10 inh – inhibits growth of TIM10 yeast strain; S. cerevisiae TIM10 strain growth, BacTiter-Glo luminescence, 24 h; inhibition, % at 10 µM; 330,000 tested, 1.4% active; AID 463195;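 active = inhibition of 40% or more at the single tested concentration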;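 note: wild-type TIM10 isogenic control strain grown at permissive 25 °C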
tim10 confirm – TIM10 yeast growth inhibition, confirmed. shares compounds with TIM10 inh. S. cerevisiae tim10 strain growth, BacTiter-Glo luminescence, 24 h. inhibition, % at 10 µM. 4,600 tested, 63% active. AID 463215;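 active = inhibition of yeast growth at or above a set limit in either of two replicates at 10 µM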;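 note: this counterscreen used the strain with wild-type TIM10; 0% = yeast with DMSO and 100% = medium wells lacking yeast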
tim23-1 conf – confirmation of tim23-1 mutant yeast growth inhibitors; inhibition, % at 20 µM; S. cerevisiae tim23-1 growth, BacTiter-Glo luminescence, 24 h; shares compounds with tim23-1 inh; 4,400 tested, 83% active;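 active = inhibition above about 39% in either of two replicate wells at 20 µM, limit read from the data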;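 note: temperature-sensitive tim23-1 mutant grown at 25 °C; 0% = DMSO wells with yeast and 100% = medium wells without yeast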
The depositor's hits bear a star.

How did COCC(=O)Nc1cc(C(=O)Nc2ccccc2)ccc1Cl do in these assays?
NLRP3 yeast inh: 21.4; NALP1 inh: -9.9; tim10-1 inh: 31.2; tim23-1 inh: 53.6*; TIM10 inh: 41.8*; tim10 confirm: 47.4*; tim23-1 conf: 71.0*

Results for O=C(N/N=C/c1ccc(Cl)cc1Cl)c1ccc2nc[nH]c2c1 ?
NLRP3 yeast inh: 2.5; NALP1 inh: 21.6; PfHsp90 set2: 1.9; tim10-1 inh: 16.0; tim23-1 inh: 8.0; TIM10 inh: -4.7

Results for COc1ccccc1N1CCN(C(=O)c2cccc(S(=O)(=O)NCc3cccnc3)c2)CC1 ?
NLRP3 yeast inh: 16.8; PfHsp90 set2: 25.6; tim10-1 inh: 2.8; tim23-1 inh: 6.2; TIM10 inh: 0.6

How did Cc1ccc(C(=O)O/N=C(\N)Cc2ccc([N+](=O)[O-])cc2)c(Cl)c1 do in these assays?
NLRP3 yeast inh: 21.4; NALP1 inh: 6.6; PfHsp90 set2: -0.2; tim10-1 inh: -1.8; tim23-1 inh: 88.0*; TIM10 inh: 89.3*; tim10 confirm: 96.0*; tim23-1 conf: 65.0*

How did O=C(N/N=C/c1ccccc1O)c1cccc2ccccc12 do in these assays?
NLRP3 yeast inh: 27.8; NALP1 inh: 15.4; PfHsp90 set2: -14.8; tim10-1 inh: -13.2; tim23-1 inh: 66.5*; TIM10 inh: 40.7*; tim10 confirm: 21.0; tim23-1 conf: 39.0

How did CCOC(=O)NC1=NCC(C)S1 (stereo not given) do in these assays?
NLRP3 yeast inh: -4.9; NALP1 inh: 6.2; PfHsp90 set2: -30.2; tim10-1 inh: -9.2; tim23-1 inh: 12.2; TIM10 inh: 12.5

What do the screens show for `O=C(Nc1ccc(OC(F)(F)F)cc1)N1CCN(c2ccnc3cc(Cl)ccc23)CC1`?
NLRP3 yeast inh: 8.2; PfHsp90 set2: -22.2; tim10-1 inh: 35.5; tim23-1 inh: 74.4*; TIM10 inh: 46.0*; tim10 confirm: 27.8; tim23-1 conf: 67.2*

What do the screens show for `O=C1/C(=C/c2cccs2)Cc2ccccc21`?
NLRP3 yeast inh: -0.5; NALP1 inh: 39.1; PfHsp90 set2: 8.8; tim10-1 inh: 19.8; tim23-1 inh: 50.6*; TIM10 inh: 48.3*; tim10 confirm: -47.8; tim23-1 conf: 70.0*

What do the screens show for `Cc1c(C(=O)Nc2ccccc2F)cnn1-c1ccccc1`?
NLRP3 yeast inh: 47.3; NALP1 inh: 15.6; PfHsp90 set2: 10.1; tim10-1 inh: -3.3; tim23-1 inh: 11.8; TIM10 inh: 6.1

Results for CCc1ccc(-n2nc3cc(C)c(N)cc3n2)cc1 ?
NLRP3 yeast inh: 23.8; NALP1 inh: 5.3; PfHsp90 set2: -22.5; tim10-1 inh: 24.4; tim23-1 inh: 24.0; TIM10 inh: 13.4

What do the screens show for `O=C(O)c1ccc(/C=C2/SC(=S)N(Cc3ccccc3)C2=O)cc1`?
NALP1 inh: -0.2; PfHsp90 set2: -42.1

Results for COc1cccc2c1cc1c(=O)n(CC(=O)NCCCN3CCN(C)CC3)nc(C)n12 ?
NLRP3 yeast inh: 16.4; NALP1 inh: 7.5; PfHsp90 set2: 20.3; tim10-1 inh: 4.5; tim23-1 inh: 0.5; TIM10 inh: 2.7

Results for COc1ccc(N2C(=O)CC(Sc3ncn[nH]3)C2=O)c(OC)c1 (stereo not given) ?
NLRP3 yeast inh: 14.7; NALP1 inh: 33.7; PfHsp90 set2: 7.3; tim10-1 inh: 9.9; tim23-1 inh: 5.3; TIM10 inh: 24.3

Results for O=C(Nc1ccc2nsnc2c1)N1CCCCC1 ?
NLRP3 yeast inh: 14.6; NALP1 inh: -9.9; PfHsp90 set2: 8.5; tim10-1 inh: -4.2; tim23-1 inh: 5.1; TIM10 inh: 5.5

Results for CCC(=O)Nc1nnc(-c2ccccn2)o1 ?
NLRP3 yeast inh: 2.1; NALP1 inh: 19.3; PfHsp90 set2: -12.9; tim10-1 inh: 5.2; tim23-1 inh: 4.3; TIM10 inh: 6.6

Results for O=C(NNC(=S)NC(=O)c1ccccc1[N+](=O)[O-])c1ccccc1 ?
NLRP3 yeast inh: 28.7; NALP1 inh: 4.8; PfHsp90 set2: -24.3; tim10-1 inh: 9.4; tim23-1 inh: 13.5; TIM10 inh: 16.7

How did CCN(CC)C(=O)Cn1cc(S(=O)(=O)CC(=O)Nc2ccccc2F)c2ccccc21 do in these assays?
NLRP3 yeast inh: 6.6; NALP1 inh: -1.2; PfHsp90 set2: -33.9; tim10-1 inh: -0.2; tim23-1 inh: 4.9; TIM10 inh: -5.4

How did COCc1cc(=O)[nH]c(Cc2c(Cl)cccc2Cl)n1 do in these assays?
NLRP3 yeast inh: 14.2; NALP1 inh: 0.8; PfHsp90 set2: 22.8; tim10-1 inh: 0.1; tim23-1 inh: 8.8; TIM10 inh: 1.3

Results for C=C[C@](C)(CC[C@@]1(C)C(C)CC(OC2OC(C)C(OC3OC(COC(C)=O)C(O)C(O)C3O)C(O)C2O)[C@@]2(C)C(C)=CCCC12)OC1OC(C)C(O[C@@H]2O[C@@H](C)C(O)C(O)[C@H]2O)C(O)C1O (stereo not given in full) ?
NLRP3 yeast inh: 20.2; PfHsp90 set2: -3.4; tim10-1 inh: 37.4; tim23-1 inh: 22.2; TIM10 inh: -8.1

What do the screens show for `CCC(=O)NC(c1ccc(C)cc1)c1cc([N+](=O)[O-])c2cccnc2c1O` (stereo not given)?
NALP1 inh: 4.7; PfHsp90 set2: 5.1

How did Cc1cccc(NC(=O)C2C(c3ccccc3)C2(Cl)Cl)c1 (stereo not given) do in these assays?
NLRP3 yeast inh: 37.6; NALP1 inh: 8.6; PfHsp90 set2: 1.8; tim10-1 inh: 11.3; tim23-1 inh: 52.1*; TIM10 inh: 45.7*; tim10 confirm: 32.5*; tim23-1 conf: 51.1*

What do the screens show for `S=C(NNc1ccnc2cc(Cl)ccc12)Nc1ccccc1Cl`?
NLRP3 yeast inh: 16.9; NALP1 inh: 20.8; PfHsp90 set2: 21.0; tim10-1 inh: 39.8; tim23-1 inh: 55.8*; TIM10 inh: 40.1*; tim10 confirm: -21.6; tim23-1 conf: 34.5

What do the screens show for `CC1CCCCC1Nc1ncnc2sccc12` (stereo not given)?
NLRP3 yeast inh: 14.0; NALP1 inh: 8.0; PfHsp90 set2: 10.9; tim10-1 inh: 26.3; tim23-1 inh: 29.7; TIM10 inh: 12.2

Results for CCc1oc2ccccc2c1C(=O)CCN1CCCCC1 ?
NLRP3 yeast inh: 33.9; NALP1 inh: 49.6*; PfHsp90 set2: 3.4; tim10-1 inh: 33.2; tim23-1 inh: 52.5*; TIM10 inh: 56.5*; tim10 confirm: 41.3*; tim23-1 conf: -121.5

How did COc1ccc(N2CCN(C(=O)c3cc(-c4cc(OC)ccc4OC)nc4ccccc34)CC2)cc1 do in these assays?
NLRP3 yeast inh: 4.4; NALP1 inh: 2.8; PfHsp90 set2: -16.5; tim10-1 inh: 32.4; tim23-1 inh: 21.0; TIM10 inh: 13.6

What do the screens show for `CC(C)NC(=S)N(C)C1(c2ccccc2Cl)CCCCC1=O` (stereo not given)?
NLRP3 yeast inh: 9.0; PfHsp90 set2: 8.3; tim10-1 inh: 28.0; tim23-1 inh: 28.6; TIM10 inh: 2.3
